Measured values reported in PubChem BioAssay AID758 (NMMLSC, 2007).
Out of some 190,000 compounds screened, about 110 (0.058%) were called active. About 2% were inconclusive and are not listed.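 How the source made its calls: active means fluorescent GTP binding to Rab7 beads changed by at least 20 points from the 100% baseline, either direction, mostly lower; inconclusive means compound itself probably fluorescent, or too few beads counted; inactive means the rest.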 What follows is part of a selection rich in actives, with near analogues and random picks from the rest.

These compounds were tested on Rab7 GTPase wild type (dog), Bodipy-FL-GTP binding (assay: wildtype dog Rab7 nucleotide binding alteration – biochemical, multiplex bead flow cytometry, primary screen (AID 758;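 further: median green fluorescence of bound Bodipy-FL-GTP per Rab7 bead population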)). Details: GST-Rab7 beads, fluorescent GTP binding, at 10 µM, actives lie on both sides, untreated = 100%, excess cold GTP = 0%.

GTP binding activity (percent of control), active:
C=CCN(CC=C)S(=O)(=O)c1ccc(C(=O)Nc2nc3c(s2)CCc2ccccc2-3)cc1 27%

GTP binding activity (percent of control), inactive:
CCCCCC1CCC(c2nnc(SCC(C)=O)o2)CC1 (stereo unspecified) 104%
CC(=O)c1cccc(NC(=O)[C@@H](NC(N)=O)C(C)C)c1 96%
O=C(C1CCCO1)N(c1ccc(F)cc1)C1C=CS(=O)(=O)C1 (stereo unspecified) 103%
Cc1ccc(C(=O)NCC(=O)O)s1 95%
Cc1nnc(SCC(=O)NNC(=O)c2ccc(Cl)cc2)n1CC1CCCO1 (stereo unspecified) 100%
CCC(C)(C)NC(=O)CN(Cc1cccs1)C(=O)CNS(=O)(=O)c1ccc(F)cc1 98%
COc1ccccc1N1CCN(c2ccc([N+](=O)[O-])nc2)CC1 104%
O=[N+]([O-])c1ccc2[nH]c3c(c2c1)CCCC3O (stereo unspecified) 103%
N#Cc1c(NC(=O)C2CC(Cl)=CCC2C(=O)O)sc2c1CCCCC2 (stereo unspecified) 94%
Cc1cccc(C(=O)OCC(=O)NCC(C)C)c1O 96%
CC(C)CC(CC(C)C)=NNC(=O)c1ccc(CSc2nncn2C)cc1 104%
NS(=O)(=O)c1ccc(NC(=S)Nc2ccc(Br)c(Cl)c2)cc1 103%
Cc1ccc(NC(=O)C2(N3CCC3=O)CCCCC2)cc1 105%
O=C(O)/C=C/C(=O)NNc1ccc([N+](=O)[O-])cc1 96%
O=C(O/N=C(/c1ccccc1)c1ccncc1)c1ccccc1[N+](=O)[O-] 95%
Cc1ccc(CN2CCN(Cc3ccccc3-c3ccco3)CC2CCO)o1 (stereo unspecified) 104%
Cc1ccc(C(=O)Cn2cccn2)cc1 106%
O=C(Nc1ccccc1F)c1ccccc1-c1ccc(C(F)(F)F)cc1 103%
Fc1cccc(CSc2nnc3ccc(-c4ccncc4)nn23)c1 94%
CN(C)c1nc(N)nc(Cn2nnc(-c3ccc(C(F)(F)F)cc3)n2)n1 104%
NNC(=O)C1CC(O)CN1S(=O)(=O)c1ccc(Cl)cc1 (stereo unspecified) 96%
CCN(CC)S(=O)(=O)c1ccc(NC(=O)c2cccnc2Cl)c(NC(=O)c2cccnc2Cl)c1 91%
O=C(NC(Cc1c[nH]c2ccccc12)C(=O)O)/C(=C/c1ccco1)NC(=O)c1ccccc1 (stereo unspecified) 98%
O=C(CN1CCCC1)N1CCN(c2ccccc2)CC1 99%
CCN(CC)C(=O)N(CC)Cc1ccccc1 96%
CNc1nc2c(C)cccn2c(=O)c1C=Nc1ccc(OC)cc1 90%
CC(C)CNC(=O)/C=C/C(=O)O 105%
O=C(N/N=C/c1ccc(OCC2COCCO2)cc1)c1ccc(Br)cc1 (stereo unspecified) 108%
c1ccc2c(c1)OCCOCCOCCO2 99%
Cc1ccccc1-n1nc(SCC(=O)O)sc1=S 99%
CCOC(=O)c1ccc(N2C(=O)CC(N3CCN(C(=O)c4ccccc4)CC3)C2=O)cc1 (stereo unspecified) 97%
CC(Nc1nc(N2CCN(CCO)CC2)nc2ccccc12)c1ccccc1 (stereo unspecified) 98%
CC(C)CNC(=O)C(=O)NCc1ccccc1 93%
CCOC(=O)C1(CCOc2ccccc2)CCN(C(=O)c2cncs2)CC1 93%
Cc1ccc(CN2CCN(Cc3ccc(OCCO)cc3)CC2CCO)o1 (stereo unspecified) 104%
Cc1cccc(NS(=O)(=O)c2ccc(C)c(C(N)=O)c2)c1 102%
CN(C)/C=C(/C(=O)c1ccccc1Cl)S(C)(=O)=O 104%
NC(=O)c1ccccc1NC(=O)c1ccccc1F 99%
COC(=O)C(=Nc1ccccc1)/C(C(=O)C(=O)N(C)c1ccccc1)=C(\O)c1ccc(Cl)cc1 96%
Cc1ccc(NC(=O)Cn2c(=O)n(CCC(=O)NC3CCN(Cc4ccccc4)CC3)c(=O)c3ccccc32)cc1 102%
Cc1c(-c2cccc(Cl)c2)nc2ccccc2c1C(=O)OCC(=O)N(C)C1CCS(=O)(=O)C1 (stereo unspecified) 105%
CC(=O)NCC(=O)N1CCCC(C(=O)c2ccc3c4c(cccc24)CC3)C1 (stereo unspecified) 98%
COc1cc(OC)cc(-c2nnc(SCC(=O)Nc3ccc(C(=O)O)cc3)s2)c1 93%
CSc1cccc(NC(=S)N(Cc2ccccc2)Cc2ccccn2)c1 104%
Cc1cc(C)c(S(=O)(=O)N2CCOCC2)cc1C 101%
CNC(=O)COC(=O)c1cc(-c2ccc(OC)cc2)nc2ccccc12 88%
CCOc1cnc(-c2c(-c3ccccc3Cl)noc2C)o1 96%
O=C(Nc1cccnc1)c1cccc(S(=O)(=O)N2CCCC2)c1 94%
CSc1ncccc1C(=O)NC1CCCCCC1 100%
CCN(CCn1cccn1)Cc1cn[nH]c1-c1ccc(OC)cc1F 97%
